The values that follow come from ChEMBL document CHEMBL2218924, “A broad activity screen in support of a chemogenomic map for kinase signalling research and drug discovery” (Biochem J, 2013).

One may read the residual activity as the signal under treatment as a percentage of the control signal.

The target of the assay is T1, Serine/threonine-protein kinase 17A (Homo sapiens) (UniProt Q9UEE5).
T1 sequence (whole entry): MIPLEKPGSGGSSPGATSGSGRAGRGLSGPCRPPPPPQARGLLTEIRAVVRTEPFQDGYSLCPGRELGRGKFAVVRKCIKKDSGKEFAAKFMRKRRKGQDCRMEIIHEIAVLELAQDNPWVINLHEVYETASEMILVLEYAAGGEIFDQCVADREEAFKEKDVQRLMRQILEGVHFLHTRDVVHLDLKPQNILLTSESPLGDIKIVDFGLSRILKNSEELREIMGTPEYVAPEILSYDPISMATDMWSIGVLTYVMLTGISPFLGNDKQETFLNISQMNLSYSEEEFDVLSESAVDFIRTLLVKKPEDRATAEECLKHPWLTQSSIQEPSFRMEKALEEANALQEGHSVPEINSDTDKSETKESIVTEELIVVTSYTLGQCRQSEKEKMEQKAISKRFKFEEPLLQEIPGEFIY
The following applies: at 1 µM.
As to `O=c1c2ccccc2[nH]c(=S)n1CCN1CCC(=C(c2ccc(F)cc2)c2ccc(F)cc2)CC1`, the residual activity turned out to be 71%.
The result for `O=[N+]([O-])c1ccc(-c2nc(-c3ccc(F)cc3)c(-c3ccncc3)[nH]2)cc1` reads 116%.
The result for `O=C1Nc2cc(Br)ccc2/C1=C1/Nc2ccccc2/C1=N\O` reads 8%.
Turning to `O=Nc1c(-c2c(O)[nH]c3ccccc23)[nH]c2ccccc12`, the residual activity was determined as 6%.
Consider `CC[n+]1c(/C=C/N(C)c2ccccc2)n(-c2ccccc2)c2ccc(-c3nc4ccccc4s3)cc21`, for which the residual activity turned out to be 119%.
The result for `Oc1n[nH]c2nnc(-c3c(-c4ccccc4)nn4ccccc34)cc12` reads 78%.
On to `CCN(CC)CCCCN1c2ccccc2Oc2ccc(Cl)cc21`, for which the residual activity stood at 124%.
The result for `Cn1nc2c3c(cccc31)C(=O)c1ccccc1-2` reads 50%; that for `NC(=O)c1ccc2[nH]c(-c3ccc(Oc4ccc(Cl)cc4)cc3)nc2c1`, 58%; that for `COc1cc2ncnc(N3CCN(C(=O)Nc4ccc(Oc5ccccc5)cc4)CC3)c2cc1OC`, 120%.
The result for `CC(=O)O/N=C1\C(=C2\C(=O)Nc3cc(Br)ccc32)Nc2ccccc21` reads 63%.
The result for `Ic1cccc(CSc2nnc(-c3ccncc3)o2)c1` reads 100%; that for `COc1cc2ncnc(Nc3ccc(Oc4ccccc4)cc3)c2cc1OC`, 81%; that for `Cc1nc2cc3nc(-c4cccs4)cnc3cc2n1C`, 64%.
Regarding `O=C1NC(=O)/C(=C/c2ccc3c(c2)OC(F)(F)O3)S1`, the residual activity is 118%.
For the compound `COc1ccc(C(=O)Nc2sc3c(c2C(N)=O)CCCC3)cc1OC`, the residual activity came out at 125%.
The result for `C[C@@H](N)[C@H]1CC[C@H](C(=O)Nc2ccncc2)CC1` reads 70%.
For `N#C/C(=C(\N)Sc1ccc(N)cc1)c1ccccc1C(F)(F)F`, the residual activity was 96%.
The result for `CC(C)n1cnc2c(NCc3ccccc3)nc(NCCCO)nc21` reads 107%; that for `Cn1cc(/C=C2\C(=O)Nc3ccc(S(N)(=O)=O)cc32)c2ccccc21`, 22%; that for `O=C1NC(=O)c2cc(Nc3ccc(F)cc3)c(Nc3ccc(F)cc3)cc21`, 105%.
The result for `Cc1ccc(S(=O)(=O)/C=C/C#N)cc1` reads 105%.
The result for `CNc1cc2c(Nc3cccc(Br)c3)ncnc2cn1` reads 64%.
Regarding `CN(C)c1ccc(/C=C2\C(=O)Nc3ccccc32)cc1`, the residual activity stood at 25%.
The result for `O=c1cc(-c2cccc3c2Sc2ccccc2S3)oc(N2CCOCC2)c1` reads 106%; that for `Cc1ccc(NC2=CC(=O)c3sc(C)nc3C2=O)cc1`, 109%; that for `COc1ccc(OC)c2c(=S)c3ccccc3[nH]c12`, 94%.
Take `Nc1cccc(-c2cc3c(Oc4cccc(O)c4)ncnc3[nH]2)c1`: the residual activity came out at 82%.
The result for `COc1ccc(CNc2nc(N(CCO)CCO)nc3c2ncn3C(C)C)cc1` reads 106%; that for `Cn1cnc2cc3c(Nc4cccc(Br)c4)ncnc3cc21`, 64%.
The result for `O=C1c2ccccc2-[n+]2ccc3c([nH]c4ccccc43)c21` reads 104%.
On to `O=C(O)c1ccc2c3c1cccc3c(=O)n1c3ccccc3nc21`, for which the residual activity amounted to 42%.
Take `COc1ccc(S(=O)(=O)N(CCO)c2ccccc2CN(C)C/C=C/c2ccc(Cl)cc2)cc1`: the residual activity came to 95%.
